Mtb FBA inh: inhibits M. tuberculosis FBA enzyme | P9WQA3 | purified M. tuberculosis FBA, fluorescence read-out | inhibition, % at 1 µM | hit rate 2.3% among 360,000 | AID 588726;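 also: 0% = vehicle and 100% = reference inhibitor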
GDH-TPI counter-1: inhibits GDH-TPI coupling enzymes, artifact for Mtb FBA screen | GDH-TPI coupled enzyme counterscreen, NADH absorbance | inhibition, % at 4.8 µM | hit rate 1.2% among 360,000 | AID 588335; in the data active = inhibition above about 30%;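 also: 0% = DMSO wells and 100% = wells lacking the enzyme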
Mtb hypoxia inh: reduces hypoxia-regulated biosensor signal in M. tuberculosis; AID 1159583; hit rate 0.1% among 300,000; fluorescence inhibition, % (test concentration not listed); M. tuberculosis hypoxia-regulated fluorescent reporter, fluorescence; in the data active = fluorescence inhibition mostly above about 23%, no sharp cut-off; inactive = mostly below about 17%
FadD28 binding: M. tuberculosis FadD28 bisubstrate binding inhibition; inhibition, % at 12.5 µM; AID 588549; hit rate 0.22% among 360,000; FadD28 bisubstrate probe binding, fluorescence polarization; in the data active = inhibition above about 8.5%, passing the limit was not always enough; inconclusive = no clear call, values can overlap the other calls
Rv3671c inh: Rv3671c (M. tuberculosis) protease inhibition; hit rate 0.048% among 320,000; AID 2606; inhibition, % at 5.96 µM; P9WHR9; in the data active = inhibition above about 38%;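 also: extracellular domain of Rv3671c used as enzyme; 0% = enzyme with DMSO and 100% = no enzyme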
Target sequence (P9WHR9 whole entry, looked up, the tested form may be a part): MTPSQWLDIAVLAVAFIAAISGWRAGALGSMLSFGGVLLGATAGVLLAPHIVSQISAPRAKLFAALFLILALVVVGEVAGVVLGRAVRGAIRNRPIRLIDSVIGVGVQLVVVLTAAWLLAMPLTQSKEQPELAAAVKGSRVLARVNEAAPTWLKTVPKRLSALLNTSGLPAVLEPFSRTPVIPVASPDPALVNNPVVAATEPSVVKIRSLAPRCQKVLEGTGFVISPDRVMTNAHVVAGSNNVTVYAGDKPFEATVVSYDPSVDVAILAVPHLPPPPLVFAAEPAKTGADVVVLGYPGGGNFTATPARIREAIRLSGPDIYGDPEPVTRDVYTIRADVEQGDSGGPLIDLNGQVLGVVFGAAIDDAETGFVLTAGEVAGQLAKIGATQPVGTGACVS
Mtb UGM inh: blocks M. tuberculosis UGM enzyme; P9WIQ1; hit rate 0.06% among 320,000; inhibition, % at 10 µM; AID 504406; purified UGM, fluorescence polarization probe displacement; in the data active = inhibition above about 10%, passing the limit was not always enough; inconclusive = no clear call, values can overlap the other calls
Mtb FBA inh conf: confirmation of M. tuberculosis fructose-bisphosphate aldolase inhibitors; AID 651616; hit rate 78% among 5,600; inhibition, % at 1 µM; shares compounds with Mtb FBA inh; purified M. tuberculosis FBA, fluorescence read-out;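 also: 0% = vehicle wells and 100% = reference inhibitor wells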
GDH-TPI counter-2: GDH-TPI inhibition counter-screen for FBA inhibitors. inhibition, % at 1 µM. hit rate 81% among 5,600. shares compounds with Mtb FBA inh. AID 652141. GDH-TPI coupled enzyme counterscreen, fluorescence; in the data active = inhibition above about 10%
Starred values were filed as active, the others as inactive; ? = inconclusive; / = not tested or not shown; + = active, no number. Sampled rows, rich in hits. Any-hit rate of the full collection: about 3.5%. Rule as the data show it, unless noted: active = inhibition above about 27%; inactive = the rest.

SMILES	Mtb FBA inh	GDH-TPI counter-1	Mtb hypoxia inh	FadD28 binding	Rv3671c inh	Mtb UGM inh	Mtb FBA inh conf	GDH-TPI counter-2
N#Cc1c(Cl)nc(NN=Cc2ccccc2)c(Cl)c1Cl	/	/	2.3	/	/	/	/	/
CN1CC(=O)N2C(Cc3c([nH]c4ccccc34)C2c2ccc3c(c2)OCO3)C1=O (configuration not stated)	/	/	4.2	/	/	/	/	/
O=c1[nH]c2c(=O)[nH]cnc2nc1-c1ccccc1	74.0*	3.4	-1.2	-1.6	3.6	-1.0	55.7*	42.2*
COc1cc(C=NNC(=O)COc2ccc(Cl)cc2)ccc1OS(=O)(=O)c1ccc(C)cc1	/	/	11.3	/	/	/	/	/
COc1ccc(C2C3=C(CC(C)(C)CC3=O)N(CCN3CCOCC3)C3=C2C(=O)CC(C)(C)C3)cc1	23.2	14.0	-7.2	-0.7	5.7	-2.4	/	/
CCC(CC)C(=O)Nc1nnc(-c2cccs2)s1	35.9*	11.7	/	-3.6	-7.8	2.3	87.7*	75.5*
CCOC(=O)c1c(C)n(-c2ccc(F)cc2)c2ccc(O)cc12	35.0*	-2.8	8.1	-1.8	1.3	-1.0	43.7*	24.4*
Cc1ccccc1OC(C)C(=O)NCc1cccnc1 (configuration not stated)	0.5	-3.1	8.5	-1.0	1.1	-3.3	/	/
COCCCNC(=O)c1ccc2nc3ccccc3c(=O)n2c1	65.9*	12.8	3.7	-0.6	-3.1	1.7	121.4*	106.0*
Cc1nccn1CC(=O)NN=Cc1cc(Br)cs1	/	/	0.1	/	/	/	/	/
O=C(Nc1cccc(-c2cn3cccnc3n2)c1)Nc1ccccc1F	10.0	15.1	-6.3	-1.5	-15.4	1.8	/	/
Cc1ccccc1/C=C\c1nc2ccccc2c(=O)[nH]1	-1.3	21.7	3.5	1.0	-2.8	-2.1	/	/
COCCCNC(=S)NN=Cc1ccc(OC)cc1	/	/	4.1	/	/	/	/	/
C=CCOC(=O)C1=CC(c2cn(C(C)=O)c3ccccc23)CC(OCCCCO)O1 (configuration not stated)	/	/	8.3	/	/	/	/	/
CC(=O)Nc1ccc2nc(-c3ccc(Br)o3)[nH]c2c1	3.4	28.7	12.1	-0.8	2.9	-1.1	/	/
O=C(NN=Cc1ccncc1)c1cnccn1	/	/	8.6	/	/	/	/	/
COC(=O)C(C)Oc1cc(C)cc2oc(=O)c3c(c12)CCCC3 (configuration not stated)	57.0*	-3.5	/	-5.7	-1.0	-0.8	59.1*	51.0*
COc1ccc(-c2cc3nc(-c4ccccc4)cc(N4CCC(O)CC4)n3n2)cc1	79.7*	11.8	-5.0	-2.8	-17.0	3.7	39.0*	27.0*
CC(C)(C)C(=O)Nc1sc(-c2ccccc2)cc1C(=O)O	-1.6	22.2	6.1	2.0	-4.0	-0.5	/	/
Cc1ccc(-c2cc(C(=O)NCCc3ccc(S(N)(=O)=O)cc3)c3ccccc3n2)cc1	34.1*	13.0	4.2	0.0	-63.6	-2.7	176.7*	179.0*
Cc1cc(=O)oc2cc(O[C@@H]3O[C@H](CO)[C@H](O)[C@H](O)[C@H]3O)ccc12	7.1	6.0	6.8	1.3	-6.7	2.8	/	/
COC(=O)c1cnn2c3c(c(C)nc12)CCCC3	74.3*	2.4	4.1	-1.6	5.5	-3.2	130.2*	106.9*
O=[N+]([O-])c1ccc(-c2ncc(-c3ccc(Br)cc3)o2)cc1	0.5	6.6	12.6	-1.2	-4.8	0.5	/	/
CCN(C(=O)COC(=O)c1cc2ccccc2cc1OC)c1c(N)n(Cc2ccccc2)c(=O)[nH]c1=O	38.8*	-3.5	4.1	-3.7	/	/	101.9*	69.8*
Nc1cc(OC(=O)c2ccco2)nn1S(=O)(=O)c1ccc(F)cc1	29.7*	-5.2	9.1	-2.3	-7.0	2.0	+	141.8*
SMILES	Mtb FBA inh	GDH-TPI counter-1	Mtb hypoxia inh	FadD28 binding	Rv3671c inh	Mtb UGM inh	Mtb FBA inh conf	GDH-TPI counter-2
COP(=O)(OC)c1nc(-c2ccccc2)oc1NCc1ccccc1	106.7*	4.8	1.8	-1.0	-3.5	-2.0	86.0*	69.5*
CC(=O)Nc1ncnc2c1c(-c1ccc(Cl)cc1)nn2C(C)(C)C	49.5*	-7.9	9.0	-4.9	-1.2	-2.6	80.8*	75.1*
Cc1cccc(C(=O)O)c1O	38.4*	0.7	/	1.7	/	/	87.4*	51.5*
CC1=C[C@@H]2c3cccc4[nH]cc(c34)C[C@H]2N(C)C1	82.0*	1.0	/	1.2	3.0	5.3	51.8*	49.2*
Cc1ccc2nc3c(cc(C(N)=S)c(=N)n3CCCOC(C)C)c(=O)n2c1	47.8*	3.8	4.1	-4.0	8.4	-0.2	84.3*	66.0*
COc1ccc(NC(=O)CCCN2C(=O)/C(=C\c3ccco3)SC2=S)cc1	1.0	7.8	12.8	1.4	-7.8	-3.4	/	/
COc1cccc(C(=O)Oc2ccc3ccc(=O)oc3c2)c1	58.6*	15.2	-5.3	-1.1	6.2	-0.3	153.9*	140.5*
c1ccc2c(c1)ccc1ccccc12	4.6	8.8	/	0.0	0.1	/	/	/
COc1cc(C=Nn2c(C)n[nH]c2=S)ccc1OCc1ccccc1	/	/	13.3	/	/	/	/	/
Cn1ccc2c(-c3ccc(C(C)(C)C)cc3)cc3c(c21)C1CCC3O1 (configuration not stated)	11.4	/	/	-0.4	/	/	/	/
O=C(NN=Cc1cccnc1)c1ccccc1O	/	/	9.2	/	/	/	/	/
COc1ccc(-c2ccc(CCC(=O)O)n2CC2CCCO2)cc1 (configuration not stated)	32.5*	10.7	-7.6	0.2	-16.9	1.6	+	144.1*
CC(C)(C)OC(=O)NCCCCC(C(=O)N1CCN(C(=O)OC(C)(C)C)CC1)n1cc(C(CO)NC(=O)OC(C)(C)C)nn1 (configuration not stated)	/	/	0.5	/	/	/	/	/
CCOC(=O)CNc1c(-c2ccc(O)cc2)nc2ccccn12	40.5*	13.7	16.0	-0.4	-6.1	-1.7	2.6	-0.9
COc1ccc(C2=NN3C(C2)c2ccccc2OC3c2cccs2)cc1 (configuration not stated)	60.0*	4.0	6.6	-2.1	6.4	-1.0	28.1*	22.6*
CCCC(=O)Nc1ccc2c(c1)C(=O)NC2=O	33.0*	0.9	5.1	-3.3	3.2	1.6	114.9*	88.4*
ClC1(Cl)CC1CSc1nc2ccccc2[nH]1 (configuration not stated)	33.1*	0.0	3.3	-3.1	0.2	-0.7	88.2*	85.0*
Cc1cc(OC(C)C(=O)NCc2ccncc2)c2c(C)c(C)c(=O)oc2c1 (configuration not stated)	102.9*	6.5	4.5	0.2	-6.8	-0.5	56.6*	49.5*
Cc1ccc2nc(-c3ccc(C#N)cc3)c(Cc3cccc(Cl)c3)n2c1	40.9*	/	/	-4.0	/	/	35.2*	34.7*
COc1ccc(-c2cc(C(=O)NC3CCCC3)c3ccccc3n2)cc1	40.5*	21.0	2.4	-0.3	1.6	1.6	72.0*	55.1*

Source: PubChem BioAssay (several laboratories)
